Marburg entry inh: inhibitors of Marburg virus binding or cell entry; Potency, µM (series often up to 37.8 µM), inactives show at the highest dose activity change, negative = inhibition, usual class: inhibitors; actives 1.8% (n = 300,000); Marburg virus pseudotyped entry inhibition, cell reporter; AID 540276; calls by dose curve; tested in HEK293 cells; also: potency is read from the fitted curve at half-maximal effect
FMDV inh: foot and mouth disease virus antiviral activity; FMDV antiviral cell-based qHTS; AID 1159524; Potency, µM (top dose mostly 57.9 µM), for the others: top-dose activity change, negative = inhibition, actives largely listed as inhibitors; actives 1.2% (n = 410,000); calls by dose curve; tested in HEK293T cells; also: read-out not given here; potency is read from the fitted curve at half-maximal effect; nearly all actives have a fitted effect of over 45% in size
HCMV antiviral: blocks human cytomegalovirus replication; HFF cells, HCMV-luciferase reporter, 72 h; hits give low values; actives 4.5% (n = 410,000); activity change, negative = inhibition, % at 57.5 µM; AID 1259415; in the data active = activity change below about -60%; inconclusive = no clear call, values can overlap the other calls; inactive = above about -39%
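After 16 h attachment at 37C, HFF cells received test compound and HCMV-luciferase (1 PFU/cell); reporter luminescence read 72 h later, data normalized against buffer-only and known inhibitor Salinomycin.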
Lassa entry inh: blocks Lassa virus binding to or entry into cells | Lassa virus pseudotype entry inhibition, cell reporter | Potency, µM (series often up to 37.9 µM), for inactives: top-dose activity change, negative = inhibition, actives largely listed as inhibitors | actives 1.2% (n = 300,000) | AID 540256; calls by dose curve; tested in HEK293 cells; also: potency is read from the fitted curve at half-maximal effect; nearly all actives have a fitted effect of over 50% in size
The depositor's hits bear a star; ? = inconclusive; . = no result given; [ ] = remark or other dose. Most compounds without a hit are left out; they make up all but 6.2% or so of the library. % is scaled to controls: 0 for no effect and ±100 for the full control effect.

SMILES | Marburg entry inh | FMDV inh | HCMV antiviral | Lassa entry inh
COc1cccc2ccc(CN3CCC4(CC3)c3ccccc3[C@@H](NC(=O)c3ccccc3)[C@@H]4O)nc12 | . | -1.2% | . | .
Cc1ccc2c(=O)n3c(nc2c1)C(Cc1ccc(O)cc1)NC(=O)c1cc2ccccc2cc1-3 (stereo unspecified) | . | ? | -65.5* | .
Cc1ccc(OCC(=O)N/N=C\c2c(C)n(C)c3ccccc23)c([N+](=O)[O-])c1 | 10.3µM* | -0.3% | . | -18.1%
Cc1ccc(Cl)cc1N1CCN(C(=O)Cn2cnc3nc4c(cc3c2=O)CCCC4)CC1 | . | ? | -8.5 | -17.1%[46.1 µM]
O=c1cc(Cl)c(-c2ccccc2)nn1Cc1ccc(Cl)cc1 | -0.5% | -14.5% | -64.5* | -23.9%
CCOc1ccccc1C1CC(=O)NC(C)=C1C(=O)OCc1ccc(C)cc1 (stereo unspecified) | 11.8%[46.1 µM] | ? | 13.4 | -14.2%[46.1 µM]
CC(=O)c1ccc(S(=O)(=O)N2CCN(C(=O)c3ccc(-n4nc(C)c(Cl)c4C)cc3)CC2)cc1 | . | ? | -90.1* | .
O=C(Cc1ccccc1)N1CCc2[nH]nc(-c3ccccc3)c2C1 | ? | -8.6% | -9.1 | 11.2µM*
CCOC(=O)c1c(C)oc2ccc(O)c(CN(C)C)c12 | -3.6%[46.1 µM] | -6.0% | 20.0 | -17.2%
O=C(NCCCN1CCCC1)c1ccc2c(Cl)c3c(nc2c1)CCCC3 | 5.62µM* | ? | -73.3* | ?
C[C@H]1[C@@H](NS(=O)(=O)c2cccs2)CC[C@@]23CCCN2C(=O)CCC[C@@H]13 | . | . | 3.3 | .
Cc1ccc[n+](C(C)C(=O)c2ccc(Cl)cc2)c1 (stereo unspecified) | . | -4.2% | -4.9 | .
COc1ccc(/C=N/Nc2nc(-c3cccnc3)nc3ccccc23)cc1OC | ? | -11.8% | -11.5 | -23.9%[46.1 µM]
COc1ccccc1N1CCN(S(=O)(=O)c2ccccc2)CC1 | -1.9% | -12.8% | 78.2 | -0.9%
COC(=O)CC=C[C@@H](C)[C@@H](Cc1ccccc1Br)OC | -3.5%[14.2 µM] | . | . | 0.1%[14.3 µM]
O=C(Nc1ccc(N2CCCCC2)c(Cl)c1)c1ccc2c(c1)OCCO2 | -24.6%[46.1 µM] | 3.9% | -77.1* | -24.1%
Cc1ccc(C(=O)c2cncc(Br)c2)cc1 | 6.8% | 24.5% | -71.1* | 9.2%
Cc1cc(O)c(C(C)C)cc1N=Nc1ccccc1C(=O)O | -8.5%[46.1 µM] | ? | -21.5 | 11.1%
[O-][n+]1cccc2c(Br)cc(Br)c(O)c21 | 11.1%[46.1 µM] | -19.1% | -84.4* | 12.2%[46.1 µM]
Cc1ccccc1NC(=O)c1c2c(nc3ccccc13)CCC2 | 10.4%[46.1 µM] | -14.6% | -70.9* | 15.0%
COc1cc2cc(CNc3ccc(C)cc3)c(=O)n(CC(=O)Nc3ccc(C(C)C)cc3)c2cc1OC | . | 9.4% | -104.5* | 1.4%[46.1 µM]
COc1ccc(S(=O)(=O)N(CC(=O)NCCSCc2ccccc2)c2ccc(C)cc2)cc1 | -9.4%[46.1 µM] | -4.0% | -4.0 | -13.3%[46.1 µM]
CCOc1ccc(N(CC(=O)NCc2cccs2)S(=O)(=O)c2c(C)noc2C)cc1 | 4.8% | 7.6% | -60.1* | .
COCCN(C(=O)CSc1nnc2cc(C)c3ccccc3n12)c1c(N)n(Cc2ccccc2)c(=O)[nH]c1=O | ? | -17.9% | -93.7* | ?
O=c1c2ccccc2nc(-c2ccc(Cl)cc2)n1CCCOc1ccccc1F | 13.8%[46.1 µM] | -4.0% | 33.7 | -1.1%[46.1 µM]
SMILES | Marburg entry inh | FMDV inh | HCMV antiviral | Lassa entry inh
NC(CC(=O)Nc1ccc(Oc2cc(F)c(F)cc2Br)cc1)C(=O)O (stereo unspecified) | . | -9.8% | . | .
Cc1cccc(Nc2nc3c(S(=O)(=O)c4ccc(Br)cc4)nnn3c3ccsc23)c1C | . | -14.1% | 24.6 | -24.5%[46.1 µM]
O=C(NCc1ccccn1)c1cnn(-c2ncc3c(n2)-c2ccccc2CC3)c1C1CC1 | . | -11.6% | . | .
COCCNc1c2c(nc3c(-c4ccccc4)c(C)nn13)CCCC2 | ? | ? | -33.0 | -1.4%
O=C(c1ccc([N+](=O)[O-])s1)N1CCN(c2ccccc2)CC1 | 3.3% | -10.6% | -96.5* | .
Cc1cccc(C)c1NC(=O)C1(C)CSCC(=O)N1CCC(C)C (stereo unspecified) | . | -13.2% | 102.3 | .
CCOc1ccc(C(C)=O)cc1CSC(=N)N | ? | -13.3% | 46.8 | -6.2%[46.1 µM]
CCOC(=O)C1=C(CN2CCN(c3ccc(OC)cc3)CC2)NC(=O)NC1c1ccc(Cl)cc1 (stereo unspecified) | ? | 0.0% | ? | ?
COc1ccc(C(=O)N2CCC3(CC2)CCN(c2cccc(-c4ccccc4)c2)CC3)cc1 | . | -28.3% | . | .
N#Cc1cc2c(nc1SCC(=O)Nc1ccc(OC(F)(F)F)cc1)C1CCN2CC1 | . | -41.9% | -71.9* | -29.3%[46.1 µM]
Cc1nc([N+](=O)[O-])c(Br)n1CC(=O)c1cccc([N+](=O)[O-])c1 | ? | 31.6µM* | 11.9 | 8.4%[46.1 µM]
Cc1cccn2c(=O)c(C(=O)NCCc3ccccc3)c(O)nc12 | 9.8%[46.1 µM] | 53.5% | ? | .
CCOc1ccc(Br)cc1S(=O)(=O)NC1=NCCCCC1 | ? | 21.3% | -63.8* | 13.9%
CCCS(=O)(=O)NC(=O)C1(C)CCN(C(=O)c2c(F)cccc2F)C1 (stereo unspecified) | . | -21.7% | -30.0 | .
O=c1c2c3c(sc2n(Cc2ccccc2F)c(=O)n1-c1ccc(Cl)cc1)CCCC3 | -0.9%[46.1 µM] | -13.3% | 7.7 | -19.5%[46.1 µM]
COCCN1Cc2cc(C(=O)OC)c3c(c2C1=O)c1cc(OC)ccc1n3S(=O)(=O)c1ccc(C)cc1 | . | . | -32.2 | .
CCOC(=O)N[C@H](O)C(=O)c1cccs1 | -9.3% | . | . | .
COc1cccc(C2CC(=O)Nc3c2c(=O)[nH]c2nc4ccccc4n32)c1 (stereo unspecified) | -0.8%[46.1 µM] | -12.9% | 28.1 | -2.9%[46.1 µM]
CCOC(=O)C1NNN2C3CCCCC3C(N3CCN(C4CCCCC4)CC3)NC12 (stereo unspecified) | 4.8%[46.1 µM] | . | . | .
O=C(NCc1ccc(F)cc1)C1CCCCN1S(=O)(=O)c1ccc(F)cc1 (stereo unspecified) | . | -15.3% | 1.1 | 5.7%[46.1 µM]
COc1ccc(CN(C)c2ccc(S(=O)(=O)N3CCN(C)CC3)cc2[N+](=O)[O-])cc1OC | ? | ? | -85.9* | ?
CC(C)(C)c1ccc(/C=N/NC(=O)Cc2c[nH]c3ccccc23)cc1 | 14.6µM* | -10.3% | 51.8 | ?
Cc1ccccc1CN1CCc2nnc(C(C)NC(=O)c3cc(F)ccc3F)n2CC1 (stereo unspecified) | . | -7.8% | . | .
C[C@@H]1C=CCC(=O)N[C@@H](c2ccccc2)[C@H](C)C=CCC(=O)N[C@@H]1c1ccccc1 | 12.4%[14.2 µM] | . | . | ?
CCc1ccc(CN(Cc2cn[nH]c2-c2ccc(OC)cc2)C(=O)Nc2ccc(C)c(F)c2)cc1 | -27.3%[46.1 µM] | ? | -21.8 | 2.7%[46.1 µM]
SMILES | Marburg entry inh | FMDV inh | HCMV antiviral | Lassa entry inh
O=S1(=O)C[C@H](N2CCC[C@@H]2CO)[C@@H](COCc2ccccc2)N1 | . | -4.5% | -0.1 | .
Cn1cccc1/C=N/n1c(-c2ccccc2)n[nH]c1=S | ? | -5.8% | 10.0 | ?
CC1CCCN(c2ccc([N+](=O)[O-])cc2C(=O)c2ccccc2)C1 (stereo unspecified) | ? | ? | -73.6* | ?
CCOC(=O)C(CC)Sc1nnc2[nH]c(=O)cc(C)n12 (stereo unspecified) | . | -4.9% | 51.0 | 6.7%[46.1 µM]
CN1CCN(C(=O)C2Cc3c(-c4cccc(F)c4)ccnc3O2)CC1 (stereo unspecified) | . | -12.0% | -8.3 | .
Nc1ccc(N=Nc2ccccc2)c(N)n1 | -6.9% | 13.3% | -101.7* | ?

Screens from PubChem.
